# Screens (PubChem BioAssay)
# Hits are enriched below; roughly 5.7% of the tested compounds scored in any of these assays.
# KB-V1 MDR tox = kills drug-selected multidrug resistant KB-V1 cells; 400,000 tested, 3.4% active; KB-V1 MDR cells viability, CellTiter-Glo, 72 h; AID 1347076; Potency, µM (titrated, usually from 46.1 µM), hits mostly cytotoxic; also: nearly all actives have a fitted effect of over 60% in size
#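 Compound-treated KB-V1 multidrug-resistant cells, 72 h, 37 degrees C; viability by CellTiter-Glo. Fitted qHTS curves give the values.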
# KB-3-1 cytotox = kills parental KB-3-1 adenocarcinoma cells; KB-3-1 viability, CellTiter-Glo ATP luminescence, 72 h; Potency, µM (series often up to 46.1 µM), usual class: cytotoxic; 400,000 tested, 1.4% active; also: nearly all actives have a fitted effect of over 60% in size
#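 Multi-concentration cytotoxicity screen in KB-3-1 cells grown in DMEM lacking phenol red with 10% FBS. After 72 h at 37 °C with compound, ATP-dependent luminescence was recorded.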
# HT1080 IDH1KD tx = toxicity to HT-1080 IDH1 knockdown cells (counter line). HT-1080 IDH1 knockdown viability, ATP luminescence, 48 h. Potency, µM (doses to about 46.1 µM), for the others: at the highest dose activity, negative = toxicity, most hits filed as cytotoxic. 360,000 tested, 2% active;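 also: 0% = DMSO wells and -100% = cell-free medium wells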
#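 CellTiter-Glo luminescence after 48 h compound exposure at 37 degrees C of IDH1-knockdown HT-1080 cells in 5% FBS RPMI. %Activity scaled between DMSO wells and cell-free media wells, with curves fitted and assigned curve classes.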
# HT1080-NT tox = kills 2HG-producing HT-1080-NT fibrosarcoma cells; 360,000 tested, 1.6% active; Potency, µM (highest dose often 46.1 µM), for inactives: at the top dose activity, negative = less viability, hits mostly cytotoxic; HT-1080-NT fibrosarcoma viability, CellTiter-Glo ATP luminescence, 48 h; AID 686970;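 also: NT is the 2HG producing partner of a matched IDH1 knockdown line; 0% = DMSO-treated cells and -100% = media-only wells without cells; nearly all actives have a fitted effect of over 55% in size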
#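 Luminescent CellTiter-Glo readout after 48 hours of compound exposure at 37 degrees C defined viability of HT-1080-NT cells. Activity was normalized to DMSO wells and cell-free media wells; concentration-response curves were fitted and assigned curve classes.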
# * hit, by the source's call; i = inactive; ? = inconclusive; · = not tested or not shown; [ ] = dose if it differs, or a comment. Calls follow the shape of the dose curve; as a rule, active = well fitted curve in the direction sought with a large enough effect; inconclusive = small, poorly fitted or top-dose-only effect, or another doubt; inactive = no such curve, though single readings can be large; an effect the other way counts as inactive or inconclusive. Unless noted, % is scaled to controls: 0 for no effect and ±100 for the full control effect; potency is read from the fitted curve at half-maximal effect.
SMILES,KB-V1 MDR tox,KB-3-1 cytotox,HT1080 IDH1KD tx,HT1080-NT tox
c1ccc2oc(NC3=NCN(C4CCCCC4)CN3)nc2c1,i,i,5.7%,13.1%
CCOc1ccc(C(=O)CCN2CCCCC2)cc1,i,i,-22.1%,?
Fc1ccccc1/C=N/NC(=S)Nc1ccc(Cl)cc1Cl,1.46µM*,8.2µM*,3.26µM*,5.17µM*
CCCNS(=O)(=O)c1ccc(CCC(=O)N2CCOCC2)cc1,i,i,19.2%,14.5%
CC(C)CNS(=O)(=O)c1ccccc1C(=O)N1CCCCC1,14.6µM*,i,3.1%,-3.8%
COc1cc(N)c(Cc2nccc3cc(OC)c(OC)cc23)cc1OC,i,i,-10.2%,-5.2%
CC1CCCC(C)N1S(=O)(=O)c1ccc(S(=O)(=O)NCCc2ccncc2)cc1 (configuration not stated),?,i,-2.0%[9.24 µM],-17.5%
Cc1nn(-c2ccccn2)c2c1C(c1ccsc1)C1=C(CCCC1=O)N2 (configuration not stated),3.66µM*,?,1.1%,13.0%
CC(=O)Nc1cccc(NC(=O)Cc2cccs2)c1,i,i,0.4%,-3.1%
CCCC(=O)OC1=CN(Cc2ccccc2)S(=O)(=O)c2ccccc21,i,i,·,·
CSc1ccc(CN(C)CC(=O)NC(=O)NCCC2=CCCCC2)cc1,20.6µM*,i,8.0%,0.3%
Cc1nn2c(nc(N3CCCCC3)c3ccccc32)c1C=O,i,i,-24.7%,?
CN1CCc2cccc3c2[C@@H]1Cc1ccc(O)c(O)c1-3,?,?,23.1µM*,23.1µM*
Cc1nn(-c2ccccc2)c(OC(=O)c2ccccc2)c1S(=O)(=O)c1ccccc1,i,i,·,·
CC(C)C[C@H](NC(=O)c1nc[nH]c1C(=O)N1CCN(C(=O)OC(C)(C)C)CC1)C(=O)OC(C)(C)C,i,5.8µM*,-10.3%,-33.3%
O=[N+]([O-])c1ccc(/C=C/c2cc(Cl)nc3ccccc23)cc1,i,?,·,·
CCOC(=O)c1cc(CC)sc1/N=C/c1c(O)ccc2ccccc12,i,?,18.4µM*,-29.3%
CCCSc1nnc2n(-c3cccc(C)c3)c(=O)c3c4c(sc3n12)CCCC4,23.1µM*,?,·,·
COc1cc(C2CC(=O)Oc3cc4c(cc32)OCO4)cc(OC)c1OC (configuration not stated),i,i,-0.9%,-3.0%
Cc1ccc2oc(=S)n(C)c2c1,i,i,-10.1%,-3.8%
COc1ccc(-c2nn(-c3ccccc3)cc2/C=C/C(=O)O)cc1[N+](=O)[O-],i,?,18.4µM*,-12.9%
COc1ccc(-c2cc(CNC(=O)CCl)on2)cc1,i,?,?,?
CCN(CC)c1ccc(NC(=O)c2cnccn2)cc1S(=O)(=O)Nc1ccc(OC)cc1,4.11µM*,?,-6.9%,-3.1%
CC(=O)c1ccc(NC(=O)CSc2nc(=O)n(Cc3ccccn3)c3c2CCC3)cc1,i,i,·,·
CCOC(=O)c1cc(-c2ccc(C)cc2)n(CCC(=O)Nc2ccc(C(C)C)cc2)c1C,?,18.4µM*,·,·
SMILES,KB-V1 MDR tox,KB-3-1 cytotox,HT1080 IDH1KD tx,HT1080-NT tox
CS(=O)(=O)c1cccc(C(=O)Nc2ccc(-c3nc4ccccc4[nH]3)cc2)c1,i,?,11.6µM*,11.6µM*
O=C(COc1ccc(S(=O)(=O)NC2CCCCC2)cc1Cl)NCc1ccc2c(c1)OCO2,?,i,?,-0.5%[9.24 µM]
Cc1ccc2c(C)c(C)c(=O)n(C)c2c1,14.6µM*,i,12.6%,8.7%
CC(C)NC(=O)COC(=O)CNC(=O)C1CCCCC1,i,i,·,·
CC1Cc2ccccc2N1S(=O)(=O)c1nnc(NC(=O)c2ccccc2Br)s1 (configuration not stated),i,i,·,·
CCCCOn1c(C)c(C(=O)OCC)c2c3nonc3ccc21,8.2µM*,i,0.1%,-1.9%
COc1ccc(-c2cc(-c3cccs3)nc(OC)c2C#N)cc1OC,4.61µM*,?,?,?
O=C(CSc1nc2c(sc3ccccc32)c(=O)n1CCc1ccccc1)NCc1ccco1,2.06µM*,i,0.2%,-12.7%
CCCN(C)CCCOc1cc2nc(N3CCCN(C)CC3)nc(NC3CCN(C)CC3)c2cc1OC,i,?,·,·
O=C1Cc2cc(S(=O)(=O)N3CCN(c4ccc(Cl)cc4)CC3)ccc2N1,?,i,·,·
Cc1ccccc1CNc1ncnc2cc(Cl)ccc12,i,i,?,?
CC(=O)c1cccc(Nc2ncnc3c2cnn3-c2cccc(Cl)c2)c1,?,i,·,·
COc1ccc(-c2nn(-c3ccc(F)cc3F)c3c2cnc2ccc(F)cc23)cc1,i,i,·,·
O=S(=O)(c1ccc(-c2csc(=Nc3ccc(F)cc3)n2CCCCCCO)cc1)N1CCCC1,?,i,·,·
Cc1cccc(NC(=O)N2CCC(c3nc4ccccc4o3)CC2)c1,18.4µM*,i,-5.9%,2.4%
COc1ccc(S(=O)(=O)N2CCc3ccccc32)cc1C(=O)Nc1ccc(NC(C)=O)cc1,i,i,-25.1%,?
